Source: PubChem BioAssay (NCI)
About 83,000 compounds went through this panel and 20% of them were active in at least one assay; those are over-represented in the sample as a whole.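 Plates (96-well) were seeded with cells, treated with compound at one concentration, and incubated for 48 hours before percent growth was determined.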 A number with no mark means an inactive call. Calls of active or inactive are those of the source. The calls were made as follows: active = growth percent below 10; inactive = the rest.

Key:
Test in all cases: NCI-60 one-dose screen, 48 h (100 = growth as untreated, 0 = no growth, -100 = all killed)
[1] = test system: DU-145 prostate; settings: 10 µM unless noted
[2] = test system: K-562 leukemia; settings: 10 µM unless noted
[3] = test system: MALME-3M melanoma; settings: 10 µM unless noted
[4] = test system: MDA-MB-231 breast; settings: 10 µM unless noted
[5] = test system: RXF 393 renal; settings: 10 µM unless noted
[6] = test system: SF-268 CNS; settings: 10 µM unless noted
[7] = test system: SF-295 CNS; settings: 10 µM unless noted
[8] = test system: SF-539 CNS; settings: 10 µM unless noted
[9] = test system: UACC-257 melanoma; settings: 10 µM
[10] = test system: M14 melanoma; settings: 10 µM unless noted
[11] = test system: HCT-15 colon; settings: 10 µM unless noted
[12] = test system: HT29 colon; settings: 10 µM unless noted
[13] = test system: SNB-19 CNS; settings: 10 µM unless noted
[14] = test system: U251 CNS; settings: 10 µM unless noted
[15] = test system: PC-3 prostate; settings: 10 µM unless noted
[16] = test system: SK-MEL-5 melanoma; settings: 10 µM unless noted
[17] = test system: UACC-62 melanoma; settings: 10 µM unless noted
[18] = test system: LOX IMVI melanoma; settings: 10 µM unless noted
[19] = test system: SK-MEL-28 melanoma; settings: 10 µM unless noted
[20] = test system: SNB-75 CNS; settings: 10 µM unless noted

Compound: COc1cc2cc(Oc3ccc(NC(=O)Nc4cccc(C(F)(F)F)c4)cc3)c(C)nc2cc1OCCN(C)C
- growth [1]: 92.5%
- growth [2]: 10% (active)
- growth [3]: 84.7%
- growth [4]: 98.1%
- growth [5]: 75.9%
- growth [6]: 107%
- growth [7]: 81.1%
- growth [8]: 92%
- growth [9]: 100%
- growth [10]: 107%
- growth [11]: 25%
- growth [12]: 60.1%
- growth [13]: 99%
- growth [14]: 84.8%
- growth [15]: 85.9%
- growth [16]: 81.2%
- growth [17]: 100%
- growth [18]: -74.9% (active)
- growth [19]: 91.6%

Compound: CCCC(=O)NC(c1cccnc1)c1cc(Cl)c2cccnc2c1O (stereo not drawn)
- growth [1]: 62.9%
- growth [2]: 19.7%
- growth [3]: 79.6%
- growth [4]: 45.1%
- growth [5]: 80.5%
- growth [6]: 42.7%
- growth [7]: 10.8%
- growth [8]: 38%
- growth [9]: 34.9%
- growth [10]: 44%
- growth [11]: 18.5%
- growth [12]: 35.5%
- growth [13]: 19.4%
- growth [14]: 24.2%
- growth [15]: 41.1%
- growth [16]: 34.3%
- growth [18]: 32.7%
- growth [19]: 51.9%

Compound: CN(c1ccc(Br)cc1)S(=O)(=O)c1ccc(-c2cnc(C3CC3)o2)cc1
- growth [1]: 26.2%
- growth [2]: 7.96% (active)
- growth [3]: 63.8%
- growth [4]: 29.9%
- growth [5]: 6.23% (active)
- growth [6]: 65.9%
- growth [7]: -0.0962% (active)
- growth [8]: 1.56% (active)
- growth [9]: 67.3%
- growth [10]: 8.2% (active)
- growth [11]: 17.7%
- growth [12]: 11%
- growth [13]: 37.3%
- growth [14]: 22.7%
- growth [15]: 22.4%
- growth [16]: 30%
- growth [17]: 28.5%
- growth [19]: 58.1%

Compound: O=C(CCCCCCN1CC(=O)N2[C@@H](c3cccc(Cl)c3)c3[nH]c4ccccc4c3C[C@H]2C1=O)NO
- growth [1]: 46.3%
- growth [2]: 24%
- growth [3]: 29.1%
- growth [4]: 39.5%
- growth [5]: 9.1% (active)
- growth [6]: 64.4%
- growth [7]: 52%
- growth [8]: 50.6%
- growth [9]: 44%
- growth [10]: 45.6%
- growth [11]: 85.7%
- growth [12]: 30.6%
- growth [13]: 61.2%
- growth [14]: 44.9%
- growth [16]: 33.6%
- growth [17]: 16%
- growth [18]: -80.3% (active)
- growth [19]: 40.2%

Compound: Oc1ccc(CSc2nnc(-c3ccc(Oc4ccccc4)cc3)n2-c2ccccc2)c2cccnc12
- growth [1]: 26.5%
- growth [2]: 15.3%
- growth [3]: 11.9%
- growth [4]: 35.8%
- growth [5]: 21.5%
- growth [6]: 22.3%
- growth [7]: 0.102% (active)
- growth [8]: 2.32% (active)
- growth [9]: 0.403% (active)
- growth [10]: -4.33% (active)
- growth [11]: 10.8%
- growth [12]: 44.8%
- growth [13]: 13.8%
- growth [14]: 11.9%
- growth [15]: 17.3%
- growth [16]: -24.1% (active)
- growth [17]: -25.4% (active)
- growth [18]: 4.48% (active)
- growth [19]: 14.6%

Compound: Cc1cc(F)cc(NS(=O)(=O)c2ccc(-c3cnc(C4CC4)o3)cc2)c1
- growth [1]: 23.7%
- growth [2]: 8.06% (active)
- growth [3]: 59.2%
- growth [4]: 30.5%
- growth [5]: -3.39% (active)
- growth [6]: 63.6%
- growth [7]: -5.64% (active)
- growth [8]: -1.6% (active)
- growth [9]: 59.1%
- growth [10]: 19.5%
- growth [11]: 22.4%
- growth [12]: 8.59% (active)
- growth [13]: 35.2%
- growth [14]: 22.6%
- growth [15]: 17.4%
- growth [16]: 21.5%
- growth [17]: 25.6%
- growth [19]: 60.4%

Compound: O=S(=O)(Nc1cc(Cl)c(F)c(Cl)c1)c1ccc(-c2cnc(C3CC3)o2)cc1
- growth [1]: 24.4%
- growth [2]: 15%
- growth [3]: 55%
- growth [4]: 56.2%
- growth [5]: 5.28% (active)
- growth [6]: 73.9%
- growth [7]: 16.8%
- growth [8]: 19.2%
- growth [9]: 70.3%
- growth [10]: 23%
- growth [11]: 35.2%
- growth [12]: 13.4%
- growth [13]: 44.3%
- growth [14]: 30.4%
- growth [16]: 28.8%
- growth [17]: 42.6%
- growth [18]: 43.2%
- growth [19]: 66.7%

Compound: O=C(Nc1cccc(Cl)c1)Nc1nc2ccc([N+](=O)[O-])cc2s1
- growth [1]: 15.2%
- growth [2]: 4.51% (active)
- growth [3]: -9.22% (active)
- growth [4]: -9.3% (active)
- growth [5]: -26.4% (active)
- growth [6]: 9.76% (active)
- growth [7]: -68.9% (active)
- growth [8]: 7.66% (active)
- growth [9]: -15.2% (active)
- growth [10]: 0.118% (active)
- growth [11]: 1.52% (active)
- growth [12]: 4.55% (active)
- growth [13]: 21.2%
- growth [14]: 5.89% (active)
- growth [15]: 6.96% (active)
- growth [16]: -75.3% (active)
- growth [17]: -40.2% (active)
- growth [19]: 0.117% (active)

Compound: Cc1cc(Cl)cc(NS(=O)(=O)c2ccc(-c3cnc(C4CC4)o3)cc2)c1
- growth [1]: 24.7%
- growth [2]: 8.81% (active)
- growth [3]: 65.4%
- growth [4]: 35.4%
- growth [5]: -0.916% (active)
- growth [6]: 61.7%
- growth [7]: 1.04% (active)
- growth [8]: 6.15% (active)
- growth [9]: 68.2%
- growth [10]: 13.1%
- growth [11]: 21.8%
- growth [12]: 10.7%
- growth [13]: 36%
- growth [14]: 23.9%
- growth [15]: 17.4%
- growth [16]: 32.5%
- growth [17]: 31.5%
- growth [19]: 55.4%

Compound: C(=C(\C1=NCCN1)n1cnc2ccccc21)/c1ccc2ccccc2c1
- growth [1]: 68.7%
- growth [2]: 25.4%
- growth [3]: 79.2%
- growth [4]: 62.5%
- growth [5]: -14.1% (active)
- growth [6]: 81.8%
- growth [7]: 77.7%
- growth [8]: 82%
- growth [9]: 82.3%
- growth [10]: 61.7%
- growth [11]: 61.1%
- growth [20]: 72.9%
- growth [13]: 81.3%
- growth [14]: 87.3%
- growth [15]: 33.5%
- growth [16]: 63%
- growth [17]: 77.2%
- growth [18]: 71.5%
- growth [19]: 79.4%

Compound: CCN(CC)CCN1C(=O)c2c(c3c4cccnc4[nH]c3c3ccc4ccccc4c23)C1=O
- growth [1]: 54.7%
- growth [2]: 18.7%
- growth [3]: 86.7%
- growth [4]: 89.7%
- growth [5]: 78.8%
- growth [6]: 50.3%
- growth [7]: 35.4%
- growth [8]: 76.5%
- growth [9]: 98.2%
- growth [10]: 61.1%
- growth [11]: 58.7%
- growth [20]: 54.3%
- growth [13]: 59.5%
- growth [14]: 63.5%
- growth [16]: 80%
- growth [19]: 106%

Compound: COc1ccc(Cn2cc3c(c2-c2cc(OC)c(OC)c(OC)c2)CCCc2cnoc2-3)cc1
- growth [1]: 17.4%
- growth [2]: 10.2%
- growth [3]: 57.5%
- growth [4]: 32.4%
- growth [5]: -2.75% (active)
- growth [6]: 57.7%
- growth [7]: 5.29% (active)
- growth [8]: 2.82% (active)
- growth [9]: 81.5%
- growth [10]: 2.98% (active)
- growth [11]: 20.1%
- growth [20]: -17.6% (active)
- growth [13]: 23.1%
- growth [14]: 28.6%
- growth [15]: 44.4%
- growth [16]: 21.6%
- growth [17]: 33.9%
- growth [18]: 35.8%
- growth [19]: 64.4%

Compound: COc1ccc2c(c1)oc1c3[nH]c4ccccc4c3c3c(c21)C(=O)N(O)C3=O
- growth [1]: 38.2%
- growth [2]: 31.2%
- growth [3]: 64.4%
- growth [4]: 82.9%
- growth [5]: 31.9%
- growth [6]: 33.5%
- growth [7]: 29.7%
- growth [8]: 28.9%
- growth [9]: 78.8%
- growth [10]: 29.9%
- growth [11]: 50.5%
- growth [20]: 39.7%
- growth [13]: 32.6%
- growth [14]: 15.7%
- growth [15]: 45.4%
- growth [16]: -22.1% (active)
- growth [17]: 12.4%
- growth [18]: -76% (active)
- growth [19]: 76.3%

Compound: Oc1ccc(CSc2nnc(-c3ccccc3)n2-c2ccccc2)c2cccnc12
- growth [1]: 21.3%
- growth [2]: 11.2%
- growth [3]: 12.2%
- growth [4]: 31%
- growth [5]: -4.02% (active)
- growth [6]: 17.2%
- growth [7]: 0.953% (active)
- growth [8]: 0.484% (active)
- growth [9]: 3.18% (active)
- growth [10]: -10.6% (active)
- growth [11]: 13.6%
- growth [13]: 12.6%
- growth [14]: 12.8%
- growth [15]: 23%
- growth [16]: -22% (active)
- growth [17]: -34.1% (active)
- growth [18]: 5.5% (active)
- growth [19]: 17.7%

Compound: O=C1c2cc(Br)ccc2-n2c1nc1cc(Br)ccc1c2=O
- growth [1]: 74.1%
- growth [2]: 73.9%
- growth [3]: 44.1%
- growth [4]: 75.5%
- growth [5]: 97.6%
- growth [6]: 78%
- growth [7]: 87%
- growth [8]: 92.4%
- growth [9]: 43.1%
- growth [10]: 72.2%
- growth [11]: 64.8%
- growth [20]: 68.3%
- growth [13]: 84.6%
- growth [14]: 91.9%
- growth [15]: 60.9%
- growth [16]: 60.6%
- growth [18]: 63.9%
- growth [19]: 88.9%
